{"source": "PubChem BioAssay AID1159580", "about": "(chemical genetic matrix, 2015)", "test": "chemical genetic growth profiling, strain panel (AID 1159580);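 note: tested at 20 µM; growth read once vehicle control cultures reached saturation at 30 °C; 1 = growth at the plate median or of vehicle wells; lower values mean less growth of the strain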", "details": "growth OD", "note": "Screen size: about 5,500 compounds; about 2,000 (36%) were called active. Roughly 18% stayed inconclusive and do not appear here. This is one part of the list. Values without a mark were called inactive. Cut-off read from the data, not from the text of the source: active = normalized growth mostly below about 0.91 (no sharp cut-off); inconclusive = no clear call, values can overlap the other calls; inactive = mostly above about 0.92.", "data": [{"smiles": "O=C1C(c2ccc(Br)cc2)=C(O)c2ccccc21", "values": [{"measurement": "normalized growth", "setting": "S. cerevisiae deletion strains, locus YAL013W, strain DEP1, stronger effect = lower value", "value": 0.981}, {"measurement": "normalized growth", "setting": "S. cerevisiae deletion strains, locus YBR229C, strain ROT2, stronger effect = lower value", "value": "0.912 (active)"}, {"measurement": "normalized growth", "setting": "S. cerevisiae deletion strains, locus YDL101C, strain DUN1, stronger effect = lower value", "value": 0.953}, {"measurement": "normalized growth", "setting": "S. cerevisiae deletion strains, locus YDR150W, strain NUM1, stronger effect = lower value", "value": 0.958}, {"measurement": "normalized growth", "setting": "S. cerevisiae deletion strains, locus YEL061C, strain CIN8, stronger effect = lower value", "value": 0.99}, {"measurement": "normalized growth", "setting": "S. cerevisiae deletion strains, locus YGR078C, strain PAC10, stronger effect = lower value", "value": "0.915 (active)"}, {"measurement": "normalized growth", "setting": "S. cerevisiae deletion strains, locus YGR229C, strain SMI1, stronger effect = lower value", "value": 0.952}, {"measurement": "normalized growth", "setting": "S. cerevisiae deletion strains, locus YHR030C, strain SLT2, stronger effect = lower value", "value": 0.849}, {"measurement": "normalized growth", "setting": "S. cerevisiae deletion strains, locus YHR087W, strain rtc3, stronger effect = lower value", "value": "0.868 (active)"}, {"measurement": "normalized growth", "setting": "S. cerevisiae deletion strains, locus YJL187C, strain SWE1, stronger effect = lower value", "value": "0.913 (active)"}, {"measurement": "normalized growth", "setting": "S. cerevisiae deletion strains, locus YJR043C, strain POL32, stronger effect = lower value", "value": 0.978}, {"measurement": "normalized growth", "setting": "S. cerevisiae deletion strains, locus YJR075W, strain HOC1, stronger effect = lower value", "value": "0.851 (active)"}, {"measurement": "normalized growth", "setting": "S. cerevisiae deletion strains, locus YKL190W, strain CNB1, stronger effect = lower value", "value": 0.983}, {"measurement": "normalized growth", "setting": "S. cerevisiae deletion strains, locus YLR039C, strain RIC1, stronger effect = lower value", "value": 0.974}, {"measurement": "normalized growth", "setting": "S. cerevisiae deletion strains, locus YLR058C, strain SHM2 (second series), stronger effect = lower value", "value": "0.893 (active)"}, {"measurement": "normalized growth", "setting": "S. cerevisiae deletion strains, locus YLR085C, strain ARP6, stronger effect = lower value", "value": 0.982}, {"measurement": "normalized growth", "setting": "S. cerevisiae deletion strains, locus YLR262C, strain YPT6, stronger effect = lower value", "value": 0.957}, {"measurement": "normalized growth", "setting": "S. cerevisiae deletion strains, locus YML094W, strain GIM5, stronger effect = lower value", "value": 0.983}, {"measurement": "normalized growth", "setting": "S. cerevisiae deletion strains, locus YMR219W, strain ESC1, stronger effect = lower value", "value": "0.896 (active)"}, {"measurement": "normalized growth", "setting": "S. cerevisiae deletion strains, locus YMR263W, strain SAP30, stronger effect = lower value", "value": 1.02}, {"measurement": "normalized growth", "setting": "S. cerevisiae deletion strains, locus YNL153C, strain GIM3, stronger effect = lower value", "value": 0.966}, {"measurement": "normalized growth", "setting": "S. cerevisiae deletion strains, locus YNL298W, strain CLA4 (second series), stronger effect = lower value", "value": 0.994}, {"measurement": "normalized growth", "setting": "S. cerevisiae deletion strains, locus YNL322C, strain KRE1, stronger effect = lower value", "value": "0.938 (active)"}, {"measurement": "normalized growth", "setting": "S. cerevisiae deletion strains, locus YNR030W, strain Alg12, stronger effect = lower value", "value": 0.989}, {"measurement": "normalized growth", "setting": "S. cerevisiae deletion strains, locus YOL006C, strain TOP1, stronger effect = lower value", "value": 1.01}, {"measurement": "normalized growth", "setting": "S. cerevisiae deletion strains, locus YPL055C, strain LGE1, stronger effect = lower value", "value": 0.928}, {"measurement": "normalized growth", "setting": "S. cerevisiae deletion strains, locus YPL241C, strain CIN2, stronger effect = lower value", "value": 1.03}, {"measurement": "normalized growth", "setting": "S. cerevisiae deletion strains, locus YPR135W, strain CTF4, stronger effect = lower value", "value": 0.942}, {"measurement": "normalized growth", "setting": "S. cerevisiae strains, strain wild type, stronger effect = lower value", "value": 0.979}]}]}
